According to a collection of fitness landscapes (doi:10.1016/j.celrep.2020.107928):
Over roughly 81,000 sequences, “one-hybrid fitness for binding parS DNA” has its median near -0.17; the highest 2% begin near 0.51. The sample holds the highest values, similar sequences and a random draw of the others, so the mix is not that of the screen.

B1: Caulobacter ParB omega fusion; a variant is named by its letters at X, in order, B8GW30 (parent)
chain: MESVVVGEPGMSEGRRGLGRGLSALLGEVDAAPAQAPGEQLGGSREAPIEILQRNPDQPRRTFREEDLEDLSNSIREKGVLQPILVRPSPDTAGEYQIVAGERAWRAAQRAGLKTVPIMVRELDDLAVLEIGIIENVQRADLNVLEEALSYKVLMEKFERTQENIAQTIGKSXSHVANXMRLLXLPDEVQSYLVSGELTAXHARAIAAAADPVALAKQIIEGGLSVRETEALARKAPNLSAGKSKGGRPPRVKDTDTQALESDLSSVLGLDVSIDHRGSTGTLTITYATLEQLDDLCNRLTRGI

Variants of: B1
Assay: one-hybrid fitness for binding parS DNA (scaled: cognate 1, non-cognate 0); higher = stronger binding
Details: with parS DNA site
Procedure, shortened: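 Pre- and post-selection plasmids were Illumina-sequenced, three replicate libraries were pooled, and any variant with under 10 reads was removed. The libraries were Caulobacter ParB with four specificity codons randomised, selected in E. coli USO through a HIS3 reporter whose site is 19 bp from the promoter. Cells grew 48 hours at 37°C on M9 without histidine, with 0.1 mM IPTG and 5 mM 3-AT. Fitness is the log change in variant-to-wild-type read ratio, rescaled against cognate and non-cognate.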

Variant	one-hybrid fitness for binding parS DNA
TVTE	≤ 0.2
HTAD	≤ 0.2
AGDD	≤ 0.2
KANA	≤ 0.2
WSQY	≤ 0.2
NLNG	≤ 0.2
DWLT	≤ 0.2
RAAP	≤ 0.2
RAFG	0.978
RAAG	1
RAFY	0.499
RAAN	0.448
RAFR	≤ 0.2
KYLA	≤ 0.2
TKWY	≤ 0.2
KNQS	≤ 0.2
CSRV	≤ 0.2
ATTE	≤ 0.2
WMPS	≤ 0.2
CPLP	≤ 0.2
GALY	≤ 0.2
NGLG	≤ 0.2
RQSQ	≤ 0.2
RQGK	≤ 0.2
RQSY	0.465
RQHR	≤ 0.2

Variant	one-hybrid fitness for binding parS DNA
RQGC	0.916
RQSC	0.968
RQHC	0.946
RQHM	0.325
RQQK	≤ 0.2
RQGM	0.287
RQQC	0.951
RQQQ	≤ 0.2
KYCL	≤ 0.2
AFDN	≤ 0.2
GKGS	≤ 0.2
WSNM	≤ 0.2
GTTW	≤ 0.2
ACNL	≤ 0.2
CRNF	≤ 0.2
SNIR	≤ 0.2
RQCK	≤ 0.2
RQLC	0.952
RQYF	0.256
RQRF	0.247
RQLQ	≤ 0.2
RQCC	0.874
RQYC	0.94
RQRY	0.504
RQCQ	≤ 0.2
RQLY	0.442

Variant	one-hybrid fitness for binding parS DNA
RQRC	0.943
RQYR	≤ 0.2
VAQC	≤ 0.2
FEDR	≤ 0.2
QQVS	≤ 0.2
VEHM	≤ 0.2
CAAW	≤ 0.2
APPF	≤ 0.2
YVRD	≤ 0.2
RQWC	0.797
RQWN	0.286
RQWD	≤ 0.2
CVQT	≤ 0.2
RFFS	0.841
RFAD	≤ 0.2
RFAH	≤ 0.2
RFFD	≤ 0.2
RFFP	≤ 0.2
RFAS	0.976
LQNH	≤ 0.2
TREM	≤ 0.2
DHQQ	≤ 0.2
STCC	≤ 0.2
RTCK	≤ 0.2
RMCG	1.04
RTCG	0.999

Variant	one-hybrid fitness for binding parS DNA
RSCQ	≤ 0.2
RICY	0.492
RMCH	0.262
RTCQ	≤ 0.2
RDCG	≤ 0.2
RSCG	0.966
RICG	0.976
RICQ	0.256
RMCN	0.389
ECVT	≤ 0.2
WSQP	≤ 0.2
VYQR	≤ 0.2
KDPE	≤ 0.2
DISI	≤ 0.2
KTLW	≤ 0.2
RPCG	≤ 0.2
RLCM	0.342
RCCG	1.03
RLCG	1
RECG	0.221
RLCF	0.27
PASK	≤ 0.2
CNGG	≤ 0.2
SRGF	≤ 0.2
AQNP	≤ 0.2
TPWY	≤ 0.2

Variant	one-hybrid fitness for binding parS DNA
KCYT	≤ 0.2
VISS	≤ 0.2
QETP	≤ 0.2
PTTA	≤ 0.2
DTNY	≤ 0.2
RYMK	≤ 0.2
RYMP	≤ 0.2
RYMC	0.994
RYMG	0.971
RYML	≤ 0.2
RYMT	0.887
RYMD	≤ 0.2
RYMS	0.963
RYMR	≤ 0.2
RYMQ	≤ 0.2
RYMH	≤ 0.2
RYMN	0.395
LCMG	≤ 0.2
NWQY	≤ 0.2
NQMR	≤ 0.2
DFGS	≤ 0.2
NLVV	≤ 0.2
TGGR	≤ 0.2
HAMN	≤ 0.2
WKPV	≤ 0.2
DGVM	≤ 0.2

Variant	one-hybrid fitness for binding parS DNA
RPCN	≤ 0.2
APGA	≤ 0.2
LMVR	≤ 0.2
EFNL	≤ 0.2
WIWS	≤ 0.2
RPCC	≤ 0.2
RSCP	≤ 0.2
RSCD	≤ 0.2
RDCC	≤ 0.2
RSCC	0.915
RCCC	0.959
RRIP	≤ 0.2
RRPF	≤ 0.2
RRPQ	≤ 0.2
RRIG	0.908
RRPG	0.891
RRIM	≤ 0.2
TAAL	≤ 0.2
KHMS	≤ 0.2
RYTH	≤ 0.2
RYTP	≤ 0.2
RYTT	0.884
RYTD	≤ 0.2
RYTS	0.904
RYTC	0.903
RYTG	0.992

Variant	one-hybrid fitness for binding parS DNA
RYTN	0.429
RYTM	0.295
RYTR	≤ 0.2
RYTK	≤ 0.2
RYTY	0.429
RFHK	≤ 0.2
NTHH	≤ 0.2
YAER	≤ 0.2
SRAR	≤ 0.2
DHRG	≤ 0.2
WTKG	≤ 0.2
TPGV	≤ 0.2
PQLQ	≤ 0.2
RWAM	≤ 0.2
RWFK	≤ 0.2
KWFG	≤ 0.2
RWFG	0.615
RWAF	≤ 0.2
RWAG	0.72
TYPT	≤ 0.2
MSSI	≤ 0.2
DTPG	≤ 0.2
HKES	≤ 0.2
ANPQ	≤ 0.2
WNSC	≤ 0.2
RNNP	≤ 0.2

Variant	one-hybrid fitness for binding parS DNA
RNND	≤ 0.2
RNDP	≤ 0.2
RNDS	0.823
RNNS	0.969
RNDN	0.226
HDLV	≤ 0.2
IGRI	≤ 0.2
WCIS	≤ 0.2
PFSI	≤ 0.2
AYDD	≤ 0.2
RKGP	≤ 0.2
RKYD	≤ 0.2
RKLY	0.402
RKYN	0.297
RKQG	0.913
RKLK	≤ 0.2
RKLG	0.964
RKYG	0.952
RKQM	≤ 0.2
RKGG	0.937
RKGH	≤ 0.2
RKQR	≤ 0.2
